These results are taken from the supplement of paper PMC7724964.

Holding throughout (assay): phage ELISA signal ratio (GST-PRM binding over GST background); higher = stronger binding of peptide-phage to the PRM
Experiment [1] deals with GGA3 579-723 Alpha_adaptinC2 (domain begin residue: 579, domain end residue: 723). An outline of the steps:
(§1)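 Human peptide recognition domains were expressed in 96-well plates as fusions to the C-terminus of glutathione S-transferase (GST) and selected against an M13 phage library displaying randomized hexadecapeptides, cysteine-free and glycine-flanked, on the gene-8 major coat protein. Five selection rounds were run, and approximately 48 individual clones from rounds 4 and 5 were tested by phage ELISA. Each value is the ELISA signal on the GST-domain fusion divided by the signal on GST alone. Positive clones were sequenced.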

For experiment [2], the target named is T1, GGA1 1-157 VHS (domain begin residue: 1, domain end residue: 157), Q9UJY5.
T1 chain: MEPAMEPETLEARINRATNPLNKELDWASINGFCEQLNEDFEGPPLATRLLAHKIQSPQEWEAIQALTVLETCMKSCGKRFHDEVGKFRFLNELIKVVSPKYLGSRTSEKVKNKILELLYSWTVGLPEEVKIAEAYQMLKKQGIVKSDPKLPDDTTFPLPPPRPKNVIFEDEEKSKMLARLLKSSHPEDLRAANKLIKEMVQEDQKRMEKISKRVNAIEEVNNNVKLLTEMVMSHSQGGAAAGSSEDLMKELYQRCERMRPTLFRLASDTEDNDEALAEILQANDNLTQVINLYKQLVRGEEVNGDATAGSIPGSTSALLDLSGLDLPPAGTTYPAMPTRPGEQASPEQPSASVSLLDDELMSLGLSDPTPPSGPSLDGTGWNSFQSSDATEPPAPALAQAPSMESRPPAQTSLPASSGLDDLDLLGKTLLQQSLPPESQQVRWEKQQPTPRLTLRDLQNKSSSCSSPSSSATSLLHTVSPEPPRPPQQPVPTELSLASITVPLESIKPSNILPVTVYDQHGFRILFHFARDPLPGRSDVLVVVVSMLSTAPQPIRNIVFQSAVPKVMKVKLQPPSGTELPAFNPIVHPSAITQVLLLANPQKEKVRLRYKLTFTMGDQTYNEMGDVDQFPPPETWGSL
An outline of the steps:
as §1

Experiment [3] has as its target T2, GIGYF2 507-602 GYF (domain begin residue: 507, domain end residue: 602), Q6Y7W6.
T2 chain: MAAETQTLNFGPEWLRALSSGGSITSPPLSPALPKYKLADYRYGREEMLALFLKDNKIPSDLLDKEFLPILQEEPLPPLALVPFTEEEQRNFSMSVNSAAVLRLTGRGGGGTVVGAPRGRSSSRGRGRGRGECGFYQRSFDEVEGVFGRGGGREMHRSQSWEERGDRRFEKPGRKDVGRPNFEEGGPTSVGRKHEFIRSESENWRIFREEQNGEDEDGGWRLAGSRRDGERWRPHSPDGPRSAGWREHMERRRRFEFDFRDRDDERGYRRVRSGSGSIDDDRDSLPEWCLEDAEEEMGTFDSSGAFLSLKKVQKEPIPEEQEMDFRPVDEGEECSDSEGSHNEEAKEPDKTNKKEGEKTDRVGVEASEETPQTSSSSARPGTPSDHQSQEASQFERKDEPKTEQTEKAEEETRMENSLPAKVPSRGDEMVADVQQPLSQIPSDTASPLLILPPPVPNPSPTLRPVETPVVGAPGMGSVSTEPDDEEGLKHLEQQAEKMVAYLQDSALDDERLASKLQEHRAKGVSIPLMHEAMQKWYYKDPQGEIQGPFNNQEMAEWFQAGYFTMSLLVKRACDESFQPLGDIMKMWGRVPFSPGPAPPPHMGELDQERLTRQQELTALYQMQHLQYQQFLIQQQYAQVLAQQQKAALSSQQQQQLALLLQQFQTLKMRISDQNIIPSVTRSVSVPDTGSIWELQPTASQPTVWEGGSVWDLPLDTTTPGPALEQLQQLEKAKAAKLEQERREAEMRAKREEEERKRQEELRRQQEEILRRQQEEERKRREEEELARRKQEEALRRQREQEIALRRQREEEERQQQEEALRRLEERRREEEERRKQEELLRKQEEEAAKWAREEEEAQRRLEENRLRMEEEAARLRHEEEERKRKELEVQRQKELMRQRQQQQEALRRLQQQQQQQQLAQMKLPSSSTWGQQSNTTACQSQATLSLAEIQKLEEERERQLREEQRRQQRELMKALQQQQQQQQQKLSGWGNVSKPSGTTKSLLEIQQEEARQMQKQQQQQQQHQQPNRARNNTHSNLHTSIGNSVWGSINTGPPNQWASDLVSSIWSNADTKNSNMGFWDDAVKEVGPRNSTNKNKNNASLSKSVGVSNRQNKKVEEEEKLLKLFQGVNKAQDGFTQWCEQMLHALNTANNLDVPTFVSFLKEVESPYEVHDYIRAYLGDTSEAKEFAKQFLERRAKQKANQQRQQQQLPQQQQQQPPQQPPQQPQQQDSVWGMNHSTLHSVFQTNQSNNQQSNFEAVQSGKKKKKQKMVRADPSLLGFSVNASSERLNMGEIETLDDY
An outline of the steps: as §1

The target in experiment [4] is T3, GIGYF1 448-540 GYF (domain begin residue: 448, domain end residue: 540), O75420.
T3 chain: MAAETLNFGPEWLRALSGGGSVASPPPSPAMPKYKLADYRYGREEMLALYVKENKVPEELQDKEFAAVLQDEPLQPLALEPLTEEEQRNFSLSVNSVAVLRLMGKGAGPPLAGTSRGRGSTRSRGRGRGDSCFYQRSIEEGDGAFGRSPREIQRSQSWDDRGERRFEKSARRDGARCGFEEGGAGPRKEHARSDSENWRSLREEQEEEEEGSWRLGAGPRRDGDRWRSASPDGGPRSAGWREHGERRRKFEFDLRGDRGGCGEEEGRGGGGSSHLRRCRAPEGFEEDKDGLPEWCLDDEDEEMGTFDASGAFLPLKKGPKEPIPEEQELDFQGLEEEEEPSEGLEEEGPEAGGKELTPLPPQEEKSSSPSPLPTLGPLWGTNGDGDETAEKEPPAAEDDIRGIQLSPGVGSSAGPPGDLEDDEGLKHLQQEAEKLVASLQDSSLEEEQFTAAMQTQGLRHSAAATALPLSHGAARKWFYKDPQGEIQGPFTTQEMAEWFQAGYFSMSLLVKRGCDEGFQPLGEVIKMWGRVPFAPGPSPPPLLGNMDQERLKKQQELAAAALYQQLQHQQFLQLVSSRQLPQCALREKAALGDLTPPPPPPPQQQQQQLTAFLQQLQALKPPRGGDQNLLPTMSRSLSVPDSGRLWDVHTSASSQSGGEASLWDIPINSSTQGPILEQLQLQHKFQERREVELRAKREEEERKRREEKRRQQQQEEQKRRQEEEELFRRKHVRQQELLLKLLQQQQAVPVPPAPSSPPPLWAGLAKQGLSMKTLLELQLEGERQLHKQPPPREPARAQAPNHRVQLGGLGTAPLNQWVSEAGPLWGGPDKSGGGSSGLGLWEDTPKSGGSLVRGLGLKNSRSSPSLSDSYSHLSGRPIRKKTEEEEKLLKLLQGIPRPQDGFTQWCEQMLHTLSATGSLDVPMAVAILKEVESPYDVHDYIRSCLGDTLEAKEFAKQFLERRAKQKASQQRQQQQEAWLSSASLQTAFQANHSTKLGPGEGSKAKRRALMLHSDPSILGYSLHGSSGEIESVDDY
A digest of the protocol: as §1

For experiment [5], the target named is T4, SPRED2 1-124 WH1 (domain begin residue: 1, domain end residue: 124), Q7Z698.
T4 chain: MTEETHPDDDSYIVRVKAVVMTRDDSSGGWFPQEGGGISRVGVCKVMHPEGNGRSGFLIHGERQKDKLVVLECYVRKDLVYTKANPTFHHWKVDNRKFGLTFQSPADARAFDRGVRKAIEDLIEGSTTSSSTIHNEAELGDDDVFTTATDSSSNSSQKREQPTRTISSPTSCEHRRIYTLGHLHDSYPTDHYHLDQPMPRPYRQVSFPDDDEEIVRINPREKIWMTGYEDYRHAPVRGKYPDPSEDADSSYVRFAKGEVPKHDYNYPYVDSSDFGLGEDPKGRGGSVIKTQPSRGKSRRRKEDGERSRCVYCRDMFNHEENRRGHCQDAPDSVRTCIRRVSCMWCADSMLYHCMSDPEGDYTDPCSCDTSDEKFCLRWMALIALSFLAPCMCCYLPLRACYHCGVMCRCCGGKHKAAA
An outline of the steps:
as §1

The target of experiment [6] is T5, FRS3 12-117 IRS (domain begin residue: 12, domain end residue: 117), O43559.
T5 chain: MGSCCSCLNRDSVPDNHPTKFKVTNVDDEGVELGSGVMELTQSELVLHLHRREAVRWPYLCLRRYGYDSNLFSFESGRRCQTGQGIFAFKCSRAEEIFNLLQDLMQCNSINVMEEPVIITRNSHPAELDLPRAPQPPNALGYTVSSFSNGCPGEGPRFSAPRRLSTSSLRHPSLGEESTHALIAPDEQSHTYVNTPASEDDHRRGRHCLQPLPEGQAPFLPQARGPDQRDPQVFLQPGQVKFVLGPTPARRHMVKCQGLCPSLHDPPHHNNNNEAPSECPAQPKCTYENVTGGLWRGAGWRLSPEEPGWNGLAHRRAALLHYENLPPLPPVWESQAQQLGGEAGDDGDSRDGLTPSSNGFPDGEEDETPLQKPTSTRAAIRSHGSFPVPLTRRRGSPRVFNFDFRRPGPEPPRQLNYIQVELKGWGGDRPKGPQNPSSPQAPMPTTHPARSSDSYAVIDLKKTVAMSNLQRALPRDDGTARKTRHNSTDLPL
An outline of the steps:
as §1

Experiment [7] has as its target GGA3 1-153 VHS (domain begin residue: 1, domain end residue: 153). A digest of the protocol:
as §1

Experiment [8] has as its target T6, GNA14 2-355 G-alpha (domain begin residue: 2, domain end residue: 355), O95837.
T6 chain: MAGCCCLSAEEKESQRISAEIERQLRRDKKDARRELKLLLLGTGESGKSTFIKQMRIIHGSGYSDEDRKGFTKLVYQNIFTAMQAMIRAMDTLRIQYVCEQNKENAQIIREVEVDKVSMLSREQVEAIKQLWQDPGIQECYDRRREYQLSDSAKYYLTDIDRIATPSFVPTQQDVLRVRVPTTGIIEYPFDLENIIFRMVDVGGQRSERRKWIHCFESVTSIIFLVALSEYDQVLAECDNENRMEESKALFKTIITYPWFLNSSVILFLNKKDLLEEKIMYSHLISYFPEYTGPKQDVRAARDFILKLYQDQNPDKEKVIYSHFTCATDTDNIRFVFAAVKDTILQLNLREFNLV
An outline of the steps:
as §1

Experiment [9] deals with T7, FKBP3 109-224 FKBP_C (domain begin residue: 109, domain end residue: 224), Q00688.
T7 chain: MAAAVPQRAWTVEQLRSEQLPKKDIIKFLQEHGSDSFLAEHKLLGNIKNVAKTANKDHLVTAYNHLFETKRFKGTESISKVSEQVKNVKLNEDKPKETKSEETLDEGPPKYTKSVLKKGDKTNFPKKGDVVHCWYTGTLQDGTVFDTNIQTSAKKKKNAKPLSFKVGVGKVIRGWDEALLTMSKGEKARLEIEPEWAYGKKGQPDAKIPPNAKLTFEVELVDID
An outline of the steps:
as §1

With DEWGQWQLHESVFLME, in experiment [1], the “phage ELISA signal ratio” value came out at 27.9.
For AWGKYQSWEPQEWPAT, the “phage ELISA signal ratio” value in experiment [1] was found to be 13.4.
For the molecule PDAMPLWHGHHVVPVY, the “phage ELISA signal ratio” value in experiment [2] is 18.9.
SEVHPPGFAQEHHIMQ: the “phage ELISA signal ratio” value in experiment [3] worked out at 23.9.
With SAPPGYQTGLLMAEYR, the “phage ELISA signal ratio” value in experiment [4] is 7.85; in experiment [5], 3.46.
On to IQWNDMDFENLSGWWG, for which the “phage ELISA signal ratio” value in [1] was determined as 4.03.
Consider VNNQWDNDVPMLSMFA, for which the “phage ELISA signal ratio” value in experiment [2] was 16.4.
Consider SRWVQIMHNGEETDSY, for which the “phage ELISA signal ratio” value in experiment [6] is 16.9.
Take MTWWVAPWNESLDLWE: the “phage ELISA signal ratio” value in experiment [6] stood at 10.5.
For WGHYEEDQMFVFMDHE, in experiment [2], the “phage ELISA signal ratio” value was 19.8.
Regarding NMFMPPGFAPQQVQMH, the “phage ELISA signal ratio” value in experiment [3] came out at 13.9.
Take EVWWQGPEEDWMQTYL: in experiment [7], the “phage ELISA signal ratio” value amounted to 11.9.
Regarding DGDVQKWGPYYSFTQQ, the “phage ELISA signal ratio” value in experiment [8] was 28.9.
In the case of SQWMWIVHEPVKNLPK, in experiment [6], the “phage ELISA signal ratio” value worked out at 3.36.
With PDTELIDVHQWRTSQW, the “phage ELISA signal ratio” value in [7] was 22.1.
On to TMHHDDQLLDLYSVRK, for which, in experiment [2], the “phage ELISA signal ratio” value was 18.5.
Turning to VWQVPEWQTVQLEYMK, the “phage ELISA signal ratio” value in experiment [6] came out at 17.9.
In the case of VGQGVFLDWKPGRDVN, the “phage ELISA signal ratio” value in experiment [9] worked out at 17.5; in experiment [6], 10.6.
As to EYLQIPVHHVDGIWSV, the “phage ELISA signal ratio” value in experiment [7] amounted to 10.8.
For the molecule VDEWSVMKYPVEQKWV, the “phage ELISA signal ratio” value in experiment [7] is 21.6.
As for HDFYIPYMYQDVTMIM, in experiment [2], the “phage ELISA signal ratio” value was 6.03.
As for QPDQIRFGPYISFSAI, the “phage ELISA signal ratio” value in experiment [8] amounted to 24.3.
For the molecule WEDWMEDWRQWEEPRK, in [1], the “phage ELISA signal ratio” value was found to be 31.4.
For EMDVEMWFPHFMNHSF, the “phage ELISA signal ratio” value in experiment [7] came to 34.5.
For PQIQWYMDDILLVPTI, in experiment [2], the “phage ELISA signal ratio” value was 15.5.
The same measure, in the same setting: for DEILLHLPWAAMHWEG the value was 22.3.
In the case of ARDLPPGFVMSPENAM, the “phage ELISA signal ratio” value in experiment [3] is 11.7.
